# Compound activity deposited in PubChem by The Scripps Research Institute Molecular Screening Center.
# Only some compounds are listed: those with a hit (about 4.2% of all), similar ones and a draw of the others.
# DAX1 StAR inh: DAX1 (NR0B1) inhibition, primary screen; HEK293T StAR-luciferase reporter, SF-1/DAX-1 repression relief; inhibition, % at 6.8 µM; 370,000 compounds, 1.1% hits; AID 652010;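 active = inhibition above the mean over all tested compounds plus 3 SD, cut at about 3.6% in these data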;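 note: 0% = DAX-1 cells with DMSO and 100% = cells lacking DAX-1 with DMSO; higher inhibition means more luminescence from relief of DAX-1 repression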
# ssDAF12 agonist: activators of S. stercoralis DAF-12 nuclear receptor; HEK293 ssDAF-12/GRIP1 lit1-tk-luc reporter, luminescence; % of 3 µM dafachronic acid response; activation, % at 6.8 µM; 370,000 compounds, 1% hits; AID 652126;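 active = activation above the mean over all tested compounds plus 3 SD, cut at about 0.9% in these data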;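 note: 0% = DMSO-only wells and 100% = 3 µM delta7-dafachronic acid wells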
# hgDAF-12 ag: agonists of H. glycines DAF-12 nuclear receptor; HEK293 GAL4-hgDAF12 UAS-luciferase reporter, agonist luminescence; normalized to butyrate control; activation, % at 6.8 µM; 370,000 compounds, 1.8% hits;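 active = activation above a cutoff set at the mean of all screened compounds plus 3 SD, cut at about 10% in these data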;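 note: 0% = DMSO wells and 100% = sodium butyrate wells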
# hcDAF12 agonist: activators of H. contortus DAF-12 nuclear receptor; HEK293 hcDAF-12 lit1-tk-luc reporter, luminescence; 0% DMSO, 100% Δ7-dafachronic acid; activation, % at 6.8 µM; 370,000 compounds, 1.4% hits;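 active = activation above the mean of all tested compounds plus 3 SD, cut at about 5.5% in these data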;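 note: 100% = response to 3 µM Δ7-dafachronic acid high control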
# SMARCA2 act: SMARCA2 function activation, primary screen; activation, % at 9.1 µM; MG213 cells, MMTV-luciferase reporter, dexamethasone, overnight; 370,000 compounds, 1% hits; in the data active = activation above about 7.8%;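 note: 0% = vehicle wells and 100% = reference activator wells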
# DAX1 conf: NR0B1 (human) inhibition, confirmation. HEK293T StAR-promoter luciferase reporter, SF-1/DAX-1 repression. inhibition, % at 6.8 µM. shares compounds with DAX1 StAR inh. 2,400 compounds, 87% hits;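 active = inhibition above the average of every tested compound plus 3 SD, cut at about 3.8% in these data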;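 note: 0% = DAX-1 cells with DMSO and 100% = no DAX-1 control cells with DMSO; active compounds raise luminescence by relieving repression of the StAR reporter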
# Target sequence (P51843 whole entry, looked up): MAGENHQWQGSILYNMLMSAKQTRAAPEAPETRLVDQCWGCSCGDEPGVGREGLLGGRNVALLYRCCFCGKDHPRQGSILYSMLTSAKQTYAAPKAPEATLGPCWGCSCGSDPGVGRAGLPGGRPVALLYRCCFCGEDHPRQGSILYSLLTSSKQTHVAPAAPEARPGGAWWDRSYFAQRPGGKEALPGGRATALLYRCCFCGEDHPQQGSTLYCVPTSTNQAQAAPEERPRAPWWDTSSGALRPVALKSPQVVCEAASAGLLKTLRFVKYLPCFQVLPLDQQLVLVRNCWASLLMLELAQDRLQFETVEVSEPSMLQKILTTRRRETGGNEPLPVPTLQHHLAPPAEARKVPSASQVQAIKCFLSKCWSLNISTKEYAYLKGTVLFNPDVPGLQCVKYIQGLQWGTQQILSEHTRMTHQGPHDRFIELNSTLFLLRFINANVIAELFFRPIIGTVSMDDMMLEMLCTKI
# SF1 mutant ctr: nonselective inhibitor or artifact in SF-1 mutant DAX1 counter-screen; shares compounds with DAX1 StAR inh; inhibition, % at 6.8 µM; 2,400 compounds, 78% hits; AID 652136; HEK293 StAR-luciferase, SF-1 AF2 mutant, luminescence;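 active = inhibition above the mean of all tested compounds plus 3 SD, cut at about 3% in these data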;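 note: 0% = DAX-1 transfected cells with DMSO and 100% = cells without DAX-1 with DMSO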
# SMARCA2 act conf: confirmation of SMARCA2 (BRM) function activators. shares compounds with SMARCA2 act. MG213 cells, MMTV-luciferase with dexamethasone, luminescence, overnight; MG213 cells expressing E1A, Rb sequestered; DMSO wells 0%, reference activator 100%. activation, % at 9.1 µM. 3,500 compounds, 30% hits. AID 652260;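 active = activation above its plate's cutoff, the mean activation of tested wells plus 3 SD, cut at about 7.9% in these data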
# GAL4-VP16 Luc: GAL4-VP16 reporter activation counter-screen; shares compounds with SMARCA2 act; HEK293 GAL4-VP16 pG5luc reporter, luciferase luminescence; scaled: DMSO wells 0%, SAHA wells 100%; activation, % at 9.1 µM; 3,500 compounds, 41% hits;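 active = activation above the solvent-only control well mean plus 3 SD, averaged across control plates, cut at about 5.2% in these data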
# LXRb hcDAF ctr: LXR-beta agonism as hcDAF-12 counter-screen. shares compounds with hcDAF12 agonist. HEK293 Gal4-LXR tk-luc reporter, luminescence, 24 h; normalized: DMSO 0%, positive control 100%. activation, % at 6.8 µM. 3,400 tested, under 10 active. AID 743027;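 active = mean percent activation of the reporter above a cutoff set as the average over tested compounds plus their standard deviation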
# hcDAF12 ag: hcDAF-12 agonism, confirmation assay; shares compounds with hcDAF12 agonist; HEK293 hcDAF-12 lit1-tk-luc reporter, luminescence; % of Δ7-dafachronic acid response; activation, % at 6.8 µM; 3,400 compounds, 61% hits; AID 743032;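 active = mean activation across triplicate tests above the threshold derived from the earlier primary screen, cut at about 5.5% in these data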;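 note: 0% = DMSO only wells and 100% = 3 µM Δ7-dafachronic acid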
# hgDAF12 conf: confirmation of H. glycines DAF-12 agonists; shares compounds with hgDAF-12 ag; HEK293 GAL4-hgDAF12 luciferase reporter, agonist mode; percent of butyrate response; activation, % at 6.8 µM; 3,300 compounds, 80% hits;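 active = mean activation over triplicate wells above the hit cutoff derived from the earlier primary screen, cut at about 11% in these data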;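 note: 0% = DMSO low control and 100% = 2 mM sodium butyrate high control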
# LXR ag 2: activates human LXR-beta, counter-screen for DAF-12 agonists; shares compounds with hgDAF-12 ag; HEK293 Gal4-LXR luciferase reporter, 24 h; activation, % at 6.8 µM; 3,300 tested, under 10 active; AID 743051;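 active = mean activation of the triplicate above a set limit carried over from the primary screen, none filed active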
# * marks the source's active call; other numbers are inactive results; / = not tested or not shown; ! = not active in a repeat.
SMILES,DAX1 StAR inh,ssDAF12 agonist,hgDAF-12 ag,hcDAF12 agonist,SMARCA2 act,DAX1 conf,SF1 mutant ctr,hgDAF12 conf,LXR ag 2,others
CC(=O)CC[C@@H]1CC[C@]2(CCCN(C(=O)C3CCCC3)C2)O1,1,-1,-2,3,-3,/,/,/,/,
Cc1cccc(-n2ncc3c(NCc4cccnc4)ncnc32)c1,4.7*,-1,13*,-1,2,8.1*,4.2*,12*,0,
CN(C(=O)/C=C/c1cnc2ccccc2c1)C1CCCCC1,7.8*,0.9*,17*,8.1*,9.9*,17*,9.9*,15*,1,SMARCA2 act conf=12*;GAL4-VP16 Luc=11*;LXRb hcDAF ctr=1;hcDAF12 ag=6.3*
C(=N\N1CCN(Cc2ccccc2)CC1)/c1ccc(-c2ccccc2)cc1,0,-1,-1,-1,0,/,/,/,/,
CC1(C(=O)Nc2ccc(Cl)c(C(F)(F)F)c2)Cc2c(-c3ccc(C(N)=O)cc3)ccnc2O1 (stereo unspecified),0,-1,1,0,2,/,/,/,/,
CCCN(CCC)c1cc(=O)nc2ccccn12,0,-1,-3,1,-3,/,/,/,/,
N#Cc1ccc(C(=O)Nc2nnc(-c3ccco3)o2)cc1,0,-2,7,0,5,/,/,/,/,
COc1ccc(OC)c(CNS(=O)(=O)c2ccccc2Br)c1,0,-1,1,-1,-4,/,/,/,/,
COc1ccc2nc(C(c3ccc(C)cc3)n3c(-c4ccccc4Br)nc4ccccc43)[nH]c2c1 (stereo unspecified),5.8*,1,14*,3,6,8.5*,5.5*,17*,1,
Cn1ccc(C(=O)Nc2ccc(Br)cc2Br)n1,4.9*,1,20*,7.7*,0,11*,6.6*,13*,1,LXRb hcDAF ctr=1;hcDAF12 ag=3
O=C(Nc1ccc2c(c1)OCCO2)c1cc2ccccc2o1,5.7*,1.0*,20*,12*,2,20*,8.3*,17*,1,LXRb hcDAF ctr=2;hcDAF12 ag=8.1*
CCOc1ccc(-c2nnc(-c3cccs3)o2)cc1,4.9*,1,16*,7.4*,3,13*,4.6*,15*,1,LXRb hcDAF ctr=1;hcDAF12 ag=7.8*
Cc1ccc(NC(=S)N/C(=N/S(=O)(=O)c2ccccc2)c2ccccc2)cc1,5.6*!,0,18*!,2,9.7*!,3,3,13*,0,SMARCA2 act conf=6;GAL4-VP16 Luc=5.8*
N=NC(=O)c1ccccc1Nc1c(O)[nH]c2ccccc12,6.1*,2.3*,15*,13*,5,11*,7.8*,16*,1,LXRb hcDAF ctr=1;hcDAF12 ag=14*
O=C(NOCc1ccccc1)c1ccc([N+](=O)[O-])cc1,7.3*,1.8*,15*,2,5,9.7*,5.2*,12*,1,
Cc1ccc2nc(-c3ccc(NC(=O)CN4C(=O)c5ccccc5C4=O)cc3)sc2c1,5.4*,2.2*,19*,14*,16*,15*,7.4*,16*,1,LXRb hcDAF ctr=1;hcDAF12 ag=8.3*
O=C(NC1=NCCS1)c1cc(Cl)ccc1Cl,0,-1,-1,0,5,/,/,/,/,
O=C(NC1CCCCC1)c1ccc(-c2ccccc2[N+](=O)[O-])o1,9.3*,1.1*,15*,7.9*,11*,8.9*,5.5*,14*,1,SMARCA2 act conf=8.7*;GAL4-VP16 Luc=12*;LXRb hcDAF ctr=1;hcDAF12 ag=7.3*
CC(C)C[C@@H]1COc2cc(Br)ccc2S(=O)(=O)N1Cc1cn(Cc2ccc(F)cc2)nn1,1,-1,1,-2,-3,/,/,/,/,
COc1ccc(-c2cc3nc(C)cc(N)n3n2)cc1,5.4*,2.4*,20*,15*,3,18*,8.9*,19*,1,LXRb hcDAF ctr=2;hcDAF12 ag=13*
COc1ccc(-c2cc3ncc(-c4ccccc4)c(N)n3n2)cc1,6.5*,-1,25*,1,2,15*,7.0*,16*,1,
O=C(/C=C/c1ccc(O)c(O)c1)NC(=O)c1ccccc1O,4.6*,0,15*,6.5*,5,8.1*,4.0*,13*,0,
Cc1ccc(N2CCN(c3ccc(NCc4nc5ccccc5n4C)cc3)CC2)cc1,0,0,1,3,-1,/,/,/,/,
CN1CCN(Cc2nnc(-c3ccccc3)o2)CC1,0,-1,0,1,2,/,/,/,/,
CC(C)(C)c1ccc(S(=O)(=O)N2CCCC2C(=O)N2CCc3ccccc3C2)cc1 (stereo unspecified),0,-1,0,2,1,/,/,/,/,
SMILES,DAX1 StAR inh,ssDAF12 agonist,hgDAF-12 ag,hcDAF12 agonist,SMARCA2 act,DAX1 conf,SF1 mutant ctr,hgDAF12 conf,LXR ag 2,others
O=C(NC1CCCCCCC1)c1ccccc1O,1,-1,8,3,4,/,/,/,/,
Cc1cccc(-c2noc(-c3ccc4c(c3)OCO4)n2)c1,4.8*,0,13*,4,1,13*,5.0*,14*,1,
O=C(Nc1nc(-c2ccc3c(c2)OCO3)cs1)C1COc2ccccc2O1 (stereo unspecified),0,-1,-1,2,-2,/,/,/,/,
COC(=O)c1cccc(Cn2ccc3ccc(-c4ccc5ccn(C(=O)C6CCC6)c5c4)cc32)c1,-2,-1,-3,0,0,/,/,/,/,
Cc1ccc(NC(=O)c2ccn(C)n2)c(Br)c1,5.9*,1,15*,3,2,13*,8.8*,16*,1,
CSCCC(NC(=O)c1ccc(Cl)cc1)C(=O)OCC(=O)NCc1ccco1 (stereo unspecified),1,-1,0,1,1,/,/,/,/,
Cc1ccc(C(=O)CSc2ncnc3ccccc23)o1,0,0,8,3,1,/,/,/,/,
Cc1ccc2nc(-c3ccc(C#N)cc3)c(Cc3cccc(F)c3)n2c1,0,0,4,-1,2,/,/,/,/,
